The source of these data is PubChem BioAssay (NCATS).

Assay [1] addresses Cytochrome P450 3A4 (Homo sapiens) (UniProt P08684). The experiment in a line: qHTS Assay for Inhibitors and Substrates of Cytochrome P450 3A4 (AID 884). Further: on the % scale 0 is the no-effect control and ±100 the full control effect; nearly all actives have a fitted effect of over 50% in size. A digest of the protocol: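 20 nM human CYP3A4 with 25 uM Luciferin-PPXE (at KM) in 200 mM KPO4, preincubated 10 min with compound; NADPH regeneration started a 60 min RT reaction. Luciferin detected by luminescence, normalized to 57 uM ketoconazole as full inhibition.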
On the technique in general: Quantitative high-throughput screening tests each substance at several concentrations.

A short description of assay [2]: Confirmation and Secondary Assay for Modulators of Hemoglobin Beta Chain Splicing at IVS2 654 locus (AID 910).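 Further: HeLa cells stably carrying EGFP split by mutant beta-globin IVS2-654 intron; % of control where 0% means no effect.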 A digest of the protocol:
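HeLa cells stably expressing EGFP interrupted by β-globin IVS2-654 intron, seeded overnight in Opti-MEM/2% FCS, then treated 2 days at 37 °C. Restored splicing read as total peak GFP intensity per well by laser scanning cytometry (488 nm excitation, 500–520 nm emission); 500 nM antisense PNA as control.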

The nature of assay [3]: Confirmation and Secondary Assay for Modulators of Hemoglobin Beta Chain Splicing at IVS2 705 locus (AID 930).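 Further: HeLa cells stably expressing the EGFP-705 splicing reporter; GFP fluorescence per well restored by corrected splicing of the IVS2-705 intron in EGFP; % of control where 0% means no effect.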 The method, boiled down:
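HeLa cells stably carrying EGFP interrupted by mutant beta-globin intron 2 (IVS2-705) treated 2 days at 37C with compound; 500 nM antisense PNA as control. Correct splicing read as total peak GFP intensity per well by laser-scanning cytometry.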

The nature of assay [4]: qHTS Assay for Lipid Storage Modulators (AID 1519; calls by dose curve; on activity change, negative = inhibition: on the % scale 0 is the no-effect control and ±100 the full control effect). The following applies: Drosophila S3 cells, BODIPY lipid droplet/cell ratio, laser cytometry, cells loaded with oleic acid; for activity change, negative = inhibition: at 57.5 µM (top of the series). The method, boiled down: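 Cells seeded at 5,000 per well were treated with compounds over a concentration series and loaded with oleic acid (400 uM, as added). Lipid droplet fluorescence (488 nm excitation, 500-530 nm channel) was read by laser-scanning cytometry and normalized to 20 uM Triacsin C.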

For assay [5], the target named is Ubiquitin carboxyl-terminal hydrolase 1 (Homo sapiens) (UniProt O94782). As to the kind of experiment: Inhibitors of USP1/UAF1: Pilot qHTS (AID 504865).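 Further: rhodamine fluorescence freed from ubiquitin-rhodamine substrate followed over time; top concentration of the series differs between compounds; on the % scale 0 is the no-effect control and ±100 the full control effect; nearly all actives have a fitted effect of over 35% in size.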 The method, boiled down: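 Enzyme-free wells gave the negative control, while test wells held 1nM USP1/UAF1 preincubated with compound for 15 min at room temperature. Ub-Rho at 150nM final started the reaction, and fluorescence at 480/540 nm was recorded kinetically.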

Where [6] appears, read: measured here: cell count channel max response.
The mark [7] stands for this setting: measured here: lipid channel max response.

Structures can show the parent of a compound that is named as a salt. Records with an inconclusive call do not appear. Active and inactive are the calls of the source. Unless noted, the call rests on the fitted dose curve; in most records, active means well fitted curve in the direction sought with a large enough effect; inconclusive means small, poorly fitted or top-dose-only effect, or another doubt; inactive means no such curve, though single readings can be large; an effect the other way counts as inactive or inconclusive. Peptide text beside a SMILES is read from it. * marks the point of attachment. Tfa = O=C(C(F)(F)F)*

Cytochrome P450 3A4 (Homo sapiens), sequence (P08684 whole entry, looked up): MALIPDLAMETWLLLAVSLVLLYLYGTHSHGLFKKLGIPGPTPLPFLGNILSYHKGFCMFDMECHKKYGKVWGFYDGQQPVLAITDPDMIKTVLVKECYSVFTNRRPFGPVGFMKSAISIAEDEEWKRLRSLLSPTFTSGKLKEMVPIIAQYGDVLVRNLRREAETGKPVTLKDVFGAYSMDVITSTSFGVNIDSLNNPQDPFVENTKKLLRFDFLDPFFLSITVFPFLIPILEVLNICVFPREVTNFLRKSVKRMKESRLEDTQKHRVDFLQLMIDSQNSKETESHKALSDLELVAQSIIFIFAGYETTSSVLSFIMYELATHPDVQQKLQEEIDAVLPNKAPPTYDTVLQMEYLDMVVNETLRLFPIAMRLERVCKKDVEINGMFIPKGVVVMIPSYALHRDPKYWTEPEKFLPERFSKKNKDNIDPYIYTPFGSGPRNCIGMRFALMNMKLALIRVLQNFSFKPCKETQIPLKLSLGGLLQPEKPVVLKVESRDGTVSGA
Ubiquitin carboxyl-terminal hydrolase 1 (Homo sapiens), sequence (O94782 whole entry, looked up): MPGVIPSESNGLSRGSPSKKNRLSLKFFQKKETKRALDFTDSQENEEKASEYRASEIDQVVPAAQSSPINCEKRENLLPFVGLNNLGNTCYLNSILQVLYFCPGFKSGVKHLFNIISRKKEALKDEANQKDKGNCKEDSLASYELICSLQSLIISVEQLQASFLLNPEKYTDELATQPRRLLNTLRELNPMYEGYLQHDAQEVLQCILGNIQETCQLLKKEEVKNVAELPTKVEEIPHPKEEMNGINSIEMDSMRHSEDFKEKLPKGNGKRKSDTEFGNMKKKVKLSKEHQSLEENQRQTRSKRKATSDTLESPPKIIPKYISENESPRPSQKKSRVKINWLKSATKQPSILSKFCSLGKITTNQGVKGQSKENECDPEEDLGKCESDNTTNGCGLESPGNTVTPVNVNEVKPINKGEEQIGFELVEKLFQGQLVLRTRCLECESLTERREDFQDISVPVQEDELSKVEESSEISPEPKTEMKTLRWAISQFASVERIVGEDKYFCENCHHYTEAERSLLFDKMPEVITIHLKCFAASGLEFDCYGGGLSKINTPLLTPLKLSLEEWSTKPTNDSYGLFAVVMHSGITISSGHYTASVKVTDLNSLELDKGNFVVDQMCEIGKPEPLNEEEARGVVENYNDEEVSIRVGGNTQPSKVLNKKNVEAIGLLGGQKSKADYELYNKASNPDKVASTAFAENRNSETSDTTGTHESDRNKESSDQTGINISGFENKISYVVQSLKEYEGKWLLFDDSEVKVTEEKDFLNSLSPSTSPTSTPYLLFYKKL

In the case of `CCCCC(=O)Oc1ccccc1C(=O)O`, the Potency result in assay [1], in assay [2], in assay [3] and in assay [5] was “inactive” each time. Further, the activity change, negative = inhibition in assay [4] was -0.236% (inactive). In addition, the max response in assay [4] (setting [6]) came out at 5.62%; in assay [4] (setting [7]), 5.3%.

For `CC(=O)O[C@]1(C)CC[C@]23CC1C(C)(C)C2CC[C@@H]3C` (stereo not given in full), the Potency result in assay [1], in assay [2], in assay [3] and in assay [5] was “inactive” throughout. Further, the activity change, negative = inhibition in assay [4] was 3.63% (inactive). The max response was determined as 7.64% in assay [4] (setting [6]) and 13.6% in assay [4] (setting [7]).

As to `CC1O[C@@H](O[C@H]2C(Oc3cc(O)c4c(c3)OC(c3ccc(O)cc3)CC4=O)OC(CO)C(O)C2O)C(O)C(O)C1O` (stereo not given in full), the Potency entry in assay [1], in assay [2], in assay [3] and in assay [5] was “inactive” each time. Also, the activity change, negative = inhibition in assay [4] is 6.1% (inactive). Further, the max response in assay [4] (setting [6]) is 13%; in assay [4] (setting [7]) it was 21.6%.

For `OC1C2COC(O2)[C@H](O)C1O` (stereo not given in full), the Potency result in assay [1], in assay [2], in assay [3] and in assay [5] was “inactive” throughout. In assay [4], the activity change, negative = inhibition was 7.67% (inactive). Further, the max response in assay [4] (setting [6]) was found to be 12.6%; in assay [4] (setting [7]), 22.2%.

As to `CC(C)C(NC(=O)C(Cc1ccc(O)cc1)NC(=O)C(NC(=O)C(F)(F)F)C(C)C)C(=O)O` (stereo not drawn) (Tfa-Val-Tyr-Val-OH; configuration not given here), the Potency result in assay [1], in assay [2], in assay [3] and in assay [5] was “inactive” each time. The activity change, negative = inhibition in assay [4] was 4.31% (inactive). Besides, the max response came to 0.432% in assay [4] (setting [6]) and 4.35% in assay [4] (setting [7]).

Consider `CC(=O)OCC(=O)[C@@]1(O)CCC2C3CCC4=CC(=O)CC[C@@]4(C)[C@]3(F)C(O)C[C@]21C` (stereo not given in full), for which the Potency result in assay [1], in assay [2], in assay [3] and in assay [5] was “inactive” in each case. Further, the activity change, negative = inhibition in assay [4] was 4.35% (inactive). Besides, the figures for the max response in assay [4] (setting [6]) and in assay [4] (setting [7]) were 21.1% and 29.1%, respectively.

Turning to `CC(=O)Oc1cc(-c2coc3cc(OC(C)=O)c(OC(C)=O)c(OC(C)=O)c3c2=O)cc(OC(C)=O)c1OC(C)=O`, the Potency entry in assay [1], in assay [2], in assay [3] and in assay [5] was “inactive” in each case. In addition, the activity change, negative = inhibition in assay [4] was 13.7% (inactive). Also, the max response is 12.1% in assay [4] (setting [6]) and 28.6% in assay [4] (setting [7]).

With `NCCCCC(N)C(=O)NC(Cc1ccc(O)cc1)C(=O)NC(CCCCN)C(=O)O` (stereo not drawn) (H-Lys-Tyr-Lys-OH; configuration not given here), the Potency result in assay [1], in assay [2], in assay [3] and in assay [5] was “inactive” in each case. The activity change, negative = inhibition in assay [4] was 1.3% (inactive). Further, the max response in assay [4] (setting [6]) came to 3.42%; in assay [4] (setting [7]) it was 5.58%.

As to `COc1c(O)cccc1O`, the Potency entry in assay [1], in assay [2], in assay [3] and in assay [5] was “inactive” each time. For the same compound, the activity change, negative = inhibition in assay [4] was 5.35% (inactive). The values for the max response in assay [4] (setting [6]) and in assay [4] (setting [7]) were -1.6% and 5.81%, respectively.

For `CC(C)CC(NC(=O)CN)C(=O)NC(Cc1ccccc1)C(=O)O` (stereo not drawn) (H-Gly-Leu-Phe-OH; configuration not given here), the Potency entry in assay [1], in assay [2], in assay [3] and in assay [5] was “inactive” throughout. For the same compound, the activity change, negative = inhibition in assay [4] was 6.28% (inactive). The values for the max response in assay [4] (setting [6]) and in assay [4] (setting [7]) were 3.97% and 11.6%, respectively.

Turning to `C=C1C(N)CC2CC1C2(C)C` (stereo not given), the Potency entry in assay [1], in assay [2], in assay [3] and in assay [5] was “inactive” in each case. The activity change, negative = inhibition in assay [4] is 1.08% (inactive). Also, the max response in assay [4] (setting [6]) worked out at 14%; in assay [4] (setting [7]) it was 14.9%.

In the case of `CCNC(=O)CCC(N)C(=O)O` (stereo not given), the Potency result in assay [1], in assay [2], in assay [3] and in assay [5] was “inactive” each time. For the same compound, the activity change, negative = inhibition in assay [4] was 2.77% (inactive). Moreover, the max response in assay [4] (setting [6]) is 9.46%; in assay [4] (setting [7]), 16.9%.

Consider `CC1C(O)CC2C(C(=O)O)=CO[C@@H](O[C@H]3OC(CO)C(O)C(O)C3O)C21` (stereo not given in full), for which the Potency entry in assay [1], in assay [2], in assay [3] and in assay [5] was “inactive” in each case. Further, the activity change, negative = inhibition in assay [4] is 4.54% (inactive). The values for the max response in assay [4] (setting [6]) and in assay [4] (setting [7]) were 10.9% and 15.2%, respectively.

On to `COc1cc(OC)c2c(c1Cl)OC1(C2=O)C(O)=CC(=O)CC1C` (stereo not given), for which the Potency entry in assay [1], in assay [2], in assay [3] and in assay [5] was “inactive” throughout. Further, the activity change, negative = inhibition in assay [4] was 0.55% (inactive). Also, the values for the max response in assay [4] (setting [6]) and in assay [4] (setting [7]) were -1.12% and 2.38%, respectively.

Regarding `Nc1nc2c(ncn2C2OC(CO)CC2O)c(=O)[nH]1` (stereo not given), the Potency result in assay [1], in assay [2], in assay [3] and in assay [5] was “inactive” each time. For the same compound, in assay [4], the activity change, negative = inhibition was 6.37% (inactive). For the same compound, the max response in assay [4] (setting [6]) is 3.55%; in assay [4] (setting [7]), 10.6%.

For the compound `COc1cccc(/C=C/C(=O)O)c1C(C)C`, the Potency result in assay [1], in assay [2], in assay [3] and in assay [5] was “inactive” throughout. The activity change, negative = inhibition in assay [4] is 9.75% (inactive). Also, the max response in assay [4] (setting [6]) was 13%; in assay [4] (setting [7]), 26.7%.

As to `C/C=C1\C2C=C(C)C[C@@]1(N)c1ccc(=O)[nH]c1C2`, the Potency entry in assay [1], in assay [2], in assay [3] and in assay [5] was “inactive” in each case. Moreover, in assay [4], the activity change, negative = inhibition was 13.7% (inactive). Besides, the max response amounted to 9.87% in assay [4] (setting [6]) and 26.4% in assay [4] (setting [7]).

In the case of `CS(=O)(=O)CCCCN=C=S`, the Potency entry in assay [1], in assay [2], in assay [3] and in assay [5] was “inactive” each time. Moreover, the activity change, negative = inhibition in assay [4] was -15.3% (inactive). The max response in assay [4] (setting [6]) is -1.15%; in assay [4] (setting [7]) it was -18%.

With `C[C@@]12CCC3c4ccc(OS(=O)(=O)O)cc4CCC3C1CCC2O` (stereo not given in full), the Potency result in assay [1], in assay [2], in assay [3] and in assay [5] was “inactive” throughout. Further, in assay [4], the activity change, negative = inhibition was 4.64% (inactive). Further, the max response is 6.41% in assay [4] (setting [6]) and 9.99% in assay [4] (setting [7]).

On to `CC1(C)CC[C@]2(C)CC[C@@]3(C)C(=CCC4[C@@]5(C)CCC(O)C(C)(C)C5CC[C@@]43C)C2C1` (stereo not given in full), for which the Potency result in assay [1], in assay [2], in assay [3] and in assay [5] was “inactive” throughout. Also, in assay [4], the activity change, negative = inhibition is 3.54% (inactive). For the same compound, the figures for the max response in assay [4] (setting [6]) and in assay [4] (setting [7]) were 18% and 24.3%, respectively.

On to `CC(=O)OCC(OC(C)=O)C(OC(C)=O)C(OC(C)=O)C(OC(C)=O)C(COC(C)=O)OC(C)=O` (stereo not given), for which the Potency entry in assay [1], in assay [2], in assay [3] and in assay [5] was “inactive” each time. For the same compound, in assay [4], the activity change, negative = inhibition was 10.5% (inactive). Besides, the max response in assay [4] (setting [6]) is 5.07%; in assay [4] (setting [7]), 17.8%.

For the compound `CCC1OC(=O)C(C)[C@@H](O[C@H]2C[C@@](C)(OC)C(O)C(C)O2)C(C)[C@@H](O[C@@H]2OC(C)CC(N(C)C)C2O)[C@](C)(O)CC(C)/C(=N\OCOCCOC)[C@H](C)C(O)[C@]1(C)O` (stereo not given in full), the Potency entry in assay [1], in assay [2], in assay [3] and in assay [5] was “inactive” throughout. The activity change, negative = inhibition in assay [4] is 7.24% (inactive). The max response in assay [4] (setting [6]) was 27.8%; in assay [4] (setting [7]), 41%.

Turning to `CC(=O)OCC(=O)C1CCC2C3CC=C4CC(O)CC[C@@]4(C)C3CC[C@]12C` (stereo not given in full), the Potency entry in assay [1], in assay [2], in assay [3] and in assay [5] was “inactive” in each case. Moreover, in assay [4], the activity change, negative = inhibition was 8.84% (inactive). Besides, the figures for the max response in assay [4] (setting [6]) and in assay [4] (setting [7]) were 22.6% and 38.3%, respectively.

With `COc1cc2c3cc1Oc1cc(ccc1O)CC1c4c(cc(OC)c(O)c4Oc4ccc(cc4)CC3N(C)CC2)CC[N+]1(C)C` (stereo not given), the Potency entry in assay [1], in assay [2], in assay [3] and in assay [5] was “inactive” throughout. Further, in assay [4], the activity change, negative = inhibition was 4.12% (inactive). Further, the max response in assay [4] (setting [6]) was -2.85%; in assay [4] (setting [7]), 6.31%.

In the case of `COc1ccc2c(c1OC)OCC(c1ccc(OC)c(OC)c1OC)C2` (stereo not given), the Potency entry in assay [1], in assay [2], in assay [3] and in assay [5] was “inactive” in each case. Further, the activity change, negative = inhibition in assay [4] is 9.26% (inactive). Moreover, the max response in assay [4] (setting [6]) came out at 12.7%; in assay [4] (setting [7]), 23.2%.
